# About 31,000 (8.9%) of roughly 350,000 compounds were called active. Not shown: some 15% with an inconclusive outcome. Many of the other results were omitted from the sample, so actives are more common in it than they were. Unmarked numbers belong to inactive results. The call rests on the fitted dose curve; in most records, active means well fitted inhibition curve with a large enough effect; inconclusive means small, poorly fitted or top-dose-only effect; inactive means no such curve, though single readings can be large or run the other way.
# Target: Histone-lysine N-methyltransferase EHMT2 (Homo sapiens) (UniProt Q96KQ7)
# Test: qHTS Assay for Inhibitors of Histone Lysine Methyltransferase G9a; further: nearly all actives have a fitted effect of over 75% in size
# Settings: G9a H3K9 monomethylation, AlphaScreen, 2 h; series mostly up to 59 µM; activity, negative = inhibition: at the top concentration
# In short: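 G9a (20 nM) preincubated 15 min RT with compounds, then 500 nM biotinylated H3K9 peptide and 20 uM SAM added; 2 h RT reaction. Monomethyl-H3K9 product detected by AlphaScreen with anti-H3K9me1 antibody, streptavidin donor and anti-rabbit IgG acceptor beads.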
# On the % scale 0 is the no-effect control and ±100 the full control effect; potency means the concentration at half of the fitted maximal effect.
# Chain of Histone-lysine N-methyltransferase EHMT2 (Homo sapiens) (Q96KQ7 913-1193 limits assumed): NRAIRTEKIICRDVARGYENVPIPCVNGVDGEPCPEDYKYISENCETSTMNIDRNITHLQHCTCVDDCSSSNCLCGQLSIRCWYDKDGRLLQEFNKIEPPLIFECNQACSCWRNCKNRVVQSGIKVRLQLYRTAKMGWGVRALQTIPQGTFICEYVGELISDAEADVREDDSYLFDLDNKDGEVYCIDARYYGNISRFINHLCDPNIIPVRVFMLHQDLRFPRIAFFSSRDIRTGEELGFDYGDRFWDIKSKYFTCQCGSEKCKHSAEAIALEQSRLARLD
SMILES,"activity, negative = inhibition",Potency
Cc1cc(-c2csc(N)n2)c(C)n1Cc1ccccc1,–,28.2 µM (active)
O=C(Nc1ccc(OC(F)(F)F)cc1)c1cc2c(=O)n3ccccc3nc2s1,-27.2%,–
CCOc1ccccc1C(=O)NC1(C(F)(F)F)NC(=O)N(CCc2ccc(OC)c(OC)c2)C1=O (stereo not drawn),-8.28%,–
CCn1c(=O)c2ccccc2n(CC(=O)N2CCCc3ccccc32)c1=O,-7.66% [at 0.501 µM],–
CC1=Nc2cc(C(=O)N3CCC(C)CC3)ccc2Sc2ccc(Cl)cc21,-32.2%,–
O=C(CN1CCN(c2ccccc2O)CC1)NC(=O)NCc1ccccc1,-1.41% [at 12.7 µM],–
Cc1ccc(S(=O)(=O)NCCNC(C)c2ccc(Br)cc2)cc1 (stereo not drawn),-1.1% [at 12.7 µM],–
CCc1ccc(N2C(=O)CN(S(=O)(=O)CC)CC2(C)C(=O)NC2CCCCC2)cc1 (stereo not drawn),4.02%,–
Fc1ccc(Nc2nnns2)cc1,–,10 µM (active)
CCN1CCN(CC(=O)c2cc(OC)c(OC)c(OC)c2)CC1,–,39.8 µM (active)
COc1cccc(C2=CC(=O)C[C@H](c3ccc(F)cc3)C2)c1OC,-9.38% [at 0.501 µM],–
CCOc1ccc(S(=O)(=O)Nc2cccc(C(=O)NCC3(N4CCCCC4)CCCCC3)c2)cc1,19.1% [at 0.501 µM],–
COc1cc2ccccc2cc1C(=O)Nc1ccccc1C,16.4%,–
NC(=O)NCCCC(=O)O,-0.244% [at 12.7 µM],–
Cc1cccc2cc(CN(Cc3cccs3)C(=S)NCc3ccco3)c(=O)[nH]c12,-9.03%,–
CCn1c(SCC(=O)N/N=C/C=C/c2ccccc2[N+](=O)[O-])nnc1-c1ccccc1,–,39.8 µM (active)
O=C(NC1CCCC1)c1cc(-c2ccccc2)on1,7.25% [at 102 µM],–
Cn1nnnc1SCc1cc(=O)[nH]c2ccccc12,13.3%,–
COc1ccc(C2Sc3ccccc3NC3=C2C(=O)c2ccccc23)c(OC)c1OC (stereo not drawn),–,11.2 µM (active)
COc1cc(C(=O)NCc2ccncc2)cc(Br)c1OCc1ccccc1,1.4% [at 102 µM],–
CCOC(=O)N1CCN(S(=O)(=O)c2cc(Br)cc3c2N(C(=O)C2CC2)CC3)CC1,26%,–
Cc1ccc(C(=O)c2ccc(N3CCN(C)CC3)c([N+](=O)[O-])c2)cc1,-20.6%,–
CCc1ccccc1N1C(=O)CN(S(=O)(=O)CC)CC1(C)C(=O)NC1CCCCC1 (stereo not drawn),-17.2%,–
O=C(Cn1c(=O)nc(-c2ccccc2)c2cc(Cl)ccc21)NCc1ccc(Cl)cc1,-4.4%,–

SMILES,"activity, negative = inhibition",Potency
CC(=O)N1c2ccccc2N(Cc2ccc([N+](=O)[O-])cc2)C(=O)C1(C)C,6.61%,–
COc1cc(C2C3C(=O)N(c4ccccc4)C(=O)C3ON2c2ccccc2)ccc1O (stereo not drawn),12.5%,–
COc1c(Cl)cc(C(=O)N(Cc2ccccc2F)C2CCS(=O)(=O)C2)cc1Cl (stereo not drawn),4.3%,–
CCC1(c2ccccc2)NC(=O)N(CC(=O)Nc2ccccc2C(=O)NC2CCCC2)C1=O (stereo not drawn),20.5% [at 0.501 µM],–
CCCC(=O)Nc1nnc(-c2ccccc2)o1,–,39.8 µM (active)
COCCNC(=S)N(Cc1cccnc1)Cc1ccc(OC)c(OC)c1,17.6% [at 102 µM],–
O=C(CC1C(=O)N(c2ccccc2)C(=O)N1CCc1cccs1)Nc1ccc(F)cc1 (stereo not drawn),5.32%,–
CC(=O)Oc1cccc(N2C(=O)CC(Nc3ccc(N4CCOCC4)cc3)C2=O)c1 (stereo not drawn),-45.5% [at 12.7 µM],–
CCCNc1ncnc2c1c(-c1ccccc1)cn2-c1ccc(OCC)cc1,-35.9%,–
CCOC(=O)c1ccccc1NC(=O)CCc1c(C)nc2c(c1C)c(=O)n(C)c(=O)n2C,4.26%,–
Cc1nnc(SCC(=O)NNC(=O)c2ccc(Cl)cc2)n1CC1CCCO1 (stereo not drawn),–,35.5 µM (active)
Cc1nn(-c2ccccc2)c(C)c1NC(=O)COc1ccc(Cl)cc1Cl,26.6%,–
Cc1ccsc1C(=O)NC1CCCCC1C (stereo not drawn),16.6% [at 12.7 µM],–
COCCN(C(=O)CSCc1ccc(C)cc1)c1c(N)n(CC(C)C)c(=O)[nH]c1=O,19% [at 12.7 µM],–
COc1ccc(-c2cc(C(=O)NCCCN3CCCC3=O)c3ccccc3n2)cc1OC,15% [at 2.33 µM],–
COc1ccc(C2=NS(=O)(=O)N(C)C(C(=O)N(C)Cc3ccccc3)=C2)cc1,5.73% [at 12.7 µM],–
O=C1c2ccccc2C(Nc2ccc3c(c2)OCCO3)N1Cc1ccco1 (stereo not drawn),–,39.8 µM (active)
Cc1oc2c(c1C(=O)N1CCOCC1)C(=O)c1ccccc1C2=O,-50.2%,–
C/C(=N\Nc1ccc(S(N)(=O)=O)cc1[N+](=O)[O-])c1cccs1,–,25.1 µM (active)
CC(C)NC(=O)C(=O)N/N=C/c1ccco1,4.44%,–
N/C(=N\OC(=O)c1ccc2c(c1)OCO2)c1ccc(Br)cc1,-36.4% [at 102 µM],–
Cc1ccc2[nH]c(=O)c(CN(CCCN(C)C)C(=O)Nc3cccc(Cl)c3)cc2c1,9.59%,–
Cc1cc(NC(=O)c2cccc(N3C(=O)CCC3=O)c2)no1,12.5% [at 102 µM],–
Cc1ccc(C(=O)c2c(NC(=O)c3ccncc3)sc3c2CCCC3)cc1,–,15.8 µM (active)

# Reference: PubChem BioAssay AID504332 (National Center for Advancing Translational Sciences (NCATS), 2011)
